BJeLR lethal: MLPCN primary cell-based screen for lethality selective to Ras in HRASV12 cells; BJeLR (HRASV12) viability, CellTiter-Glo ATP luminescence, 48 h; inhibition, % (concentration not given with the values); 0.17% of 300,000 active; in the data active = inhibition above about 50%
FBA Mtb inh: Mtb FBA enzyme inhibitors, primary screen, biochemical, fluorescence, strain H37Rv; purified M. tuberculosis FBA, fluorescence read-out; 2.3% of 360,000 active; inhibition, % at 1 µM; Fructose-bisphosphate aldolase (Mycobacterium tuberculosis (strain ATCC 25618 / H37Rv)), …;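 also: 0% = vehicle and 100% = reference inhibitor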
Target sequence (P9WQA3 whole entry, looked up): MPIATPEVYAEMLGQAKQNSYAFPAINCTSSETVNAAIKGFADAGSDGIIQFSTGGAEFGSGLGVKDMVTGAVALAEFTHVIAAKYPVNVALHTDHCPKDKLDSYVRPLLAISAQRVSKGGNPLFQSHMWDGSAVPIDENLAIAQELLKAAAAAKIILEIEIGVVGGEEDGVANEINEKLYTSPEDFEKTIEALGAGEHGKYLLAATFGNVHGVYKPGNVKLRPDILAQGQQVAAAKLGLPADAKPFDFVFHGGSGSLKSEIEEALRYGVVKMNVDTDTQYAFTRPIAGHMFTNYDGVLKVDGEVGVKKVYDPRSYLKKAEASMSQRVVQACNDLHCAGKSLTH
PrP UTR inh: inhibition of PrP 5' UTR reporter expression. inhibition, % (concentration not given with the values). AID 488862, 2010. 0.35% of 340,000 active. cell-based PrP 5' UTR mRNA reporter, plate reader; in the data active = inhibition above about 52%; also: 0 = median of the neutral control wells
PrPC surface inh: inhibitors of human cell surface prion protein PrPC, primary screen, cell-based, TR-FRET | Major prion protein (Homo sapiens), P04156 | TR-FRET read-out | 0.43% of 370,000 active | inhibition, % at 13.8 µM; in the data active = inhibition above about 24%; also: 0% = median of the test wells and 100% = reference compound wells
GDH-TPI counter-1: GDH-TPI coupling enzyme inhibitors, primary screen, artefact control for M. tuberculosis FBA inhibitor project, biochemical, absorbance, full deck | GDH-TPI coupled enzyme counterscreen, NADH absorbance | inhibition, % at 4.8 µM | 1.2% of 360,000 active; in the data active = inhibition above about 30%;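 also: 0% = DMSO wells and 100% = wells lacking the enzyme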
PfHsp40 yeast: rescue of yeast from PfHsp40 toxicity, primary screen, S. cerevisiae, ATP luminescence. S. cerevisiae expressing PfHsp40, growth rescue. growth rescue, % at 12.5 µM. 0.68% of 340,000 active; in the data active = growth rescue above about 28%, passing the limit was not always enough;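 also: yeast W303a lacking pdr1 and pdr3 grown in galactose medium; growth measured after three days at 30 °C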
Mtb FBA inh conf: M. tuberculosis aldolase blockers, biochemical, fluorescence, strain H37Rv, confirmation; shares compounds with FBA Mtb inh; purified M. tuberculosis FBA, fluorescence read-out; inhibition, % at 1 µM; 78% of 5,600 active; AID 651616, 2012;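 also: 0% = vehicle wells and 100% = reference inhibitor wells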
GDH-TPI counter-2: GDH-TPI coupling enzyme inhibitors, artefact control for M. tuberculosis FBA inhibitor project, biochemical, fluorescence, high throughput. inhibition, % at 1 µM. 81% of 5,600 active. GDH-TPI coupled enzyme counterscreen. shares compounds with FBA Mtb inh; in the data active = inhibition above about 10%
GDH-TPI dose: GDH-TPI coupling enzyme inhibitors, dose response, artefact control for M. tuberculosis FBA inhibitor project, biochemical, fluorescence, IC50 | shares compounds with FBA Mtb inh | GDH-TPI coupled enzyme assay, artifact counterscreen | IC50, µM | 79% of 170 active; call rule not given here
* = called active by the depositor. In the library only some 4.5% were active in any assay of this set; here they are far more common. Rule as the data show it, unless noted: active = inhibition above about 27%; inactive = the rest.

`O=c1cc(-c2ccccc2)nc2cc(-c3ccc(F)cc3)[nH]n12` gave BJeLR lethal 4, FBA Mtb inh 44*, PrP UTR inh -15, PrPC surface inh 2, GDH-TPI counter-1 3, PfHsp40 yeast -1, Mtb FBA inh conf 0 and GDH-TPI counter-2 -3.
C[C@H](NC(=O)c1cc2c([nH]c3ccccc32)c(-c2ccccc2)n1)C(=O)O was read as BJeLR lethal 4, FBA Mtb inh 36*, PrP UTR inh -19, PrPC surface inh 2, GDH-TPI counter-1 -1, PfHsp40 yeast 2, Mtb FBA inh conf 141* and GDH-TPI counter-2 108*.
CCCCCCSc1cccc(-c2nc3ccc(Cl)cn3c2NCCCC)c1 was read as FBA Mtb inh 0, PrP UTR inh -3, PrPC surface inh 4, GDH-TPI counter-1 2 and PfHsp40 yeast 2.
Screening COc1cccc(NC(=O)CCC(=O)Nc2ccc3nc(N4CCOCC4)cc(C)c3c2)c1 returned BJeLR lethal -15, FBA Mtb inh 66*, PrP UTR inh -84, PrPC surface inh 4, GDH-TPI counter-1 -5, PfHsp40 yeast -1, Mtb FBA inh conf 125* and GDH-TPI counter-2 95*.
CN(C)/C=C1\N=C(c2ccc(Cl)cc2Cl)OC1=O was read as BJeLR lethal 17, FBA Mtb inh -2, PrP UTR inh -55, PrPC surface inh -3, GDH-TPI counter-1 20 and PfHsp40 yeast 1.
`COc1ccc(NC(=O)C2(C)Cc3c(-c4ccc(N(C)C)cc4)ccnc3O2)cc1` (stereo not given) gave FBA Mtb inh 33*, PrPC surface inh 1, GDH-TPI counter-1 19, Mtb FBA inh conf 104* and GDH-TPI counter-2 91*.
CCCCN(CC)CCNC(=S)Nc1ccc2nc(N3CCN(C)CC3)cc(C)c2c1 was read as BJeLR lethal 14, FBA Mtb inh 4, PrP UTR inh -8, PrPC surface inh -21, GDH-TPI counter-1 1 and PfHsp40 yeast 0.
For O=C(OCc1cncs1)c1ccccc1 the results were BJeLR lethal -4, FBA Mtb inh 0, PrP UTR inh -104, PrPC surface inh 6, GDH-TPI counter-1 -7 and PfHsp40 yeast 1.
COc1ccc2c(C)cc(=S)[nH]c2c1 was read as BJeLR lethal 9, FBA Mtb inh 5, PrP UTR inh -6, PrPC surface inh -16, GDH-TPI counter-1 6 and PfHsp40 yeast 3.
For COc1ccc(NC(=O)C2(C)Cc3c(-c4ccc(N(C)C)cc4)ccnc3O2)cc1OC (stereo not given) the results were FBA Mtb inh 29*, PrPC surface inh 6, GDH-TPI counter-1 16, Mtb FBA inh conf 14, GDH-TPI counter-2 -2 and GDH-TPI dose 1.2*.
For CCOC(=O)COc1ccc2c3c(c(=O)oc2c1)CCCC3 the results were BJeLR lethal 1, FBA Mtb inh 32*, PrP UTR inh -6, PrPC surface inh 15, GDH-TPI counter-1 0, PfHsp40 yeast 0, Mtb FBA inh conf active and GDH-TPI counter-2 182*.
COc1ccc2nc(/N=C(\N)NC(=O)C(C)(C)C)nc(C)c2c1 was read as BJeLR lethal 3, FBA Mtb inh 46*, PrP UTR inh -82, PrPC surface inh -3, GDH-TPI counter-1 5, PfHsp40 yeast 0, Mtb FBA inh conf 10, GDH-TPI counter-2 -4 and GDH-TPI dose 3.6*.
For CC1(C)CC(=O)C=C(c2ccc3ccccc3c2)C1 the results were FBA Mtb inh 40*, PrP UTR inh -6, PrPC surface inh -9, GDH-TPI counter-1 16, PfHsp40 yeast 2, Mtb FBA inh conf 0 and GDH-TPI counter-2 -5.
`COCc1cc(C)nc(NCCc2ccccc2)c1C#N` gave BJeLR lethal 0, FBA Mtb inh 72*, PrP UTR inh -27, PrPC surface inh 4, GDH-TPI counter-1 6, PfHsp40 yeast -1, Mtb FBA inh conf active and GDH-TPI counter-2 182*.
Screening O=C(O)/C=C\C(=O)Nc1ccc(F)c(F)c1F returned BJeLR lethal 5, FBA Mtb inh -1, PrP UTR inh 1, PrPC surface inh 6, GDH-TPI counter-1 -3 and PfHsp40 yeast -1.
For Nc1ccc2c(c1)C(=O)N(CCCC(=O)O)C2=O the results were BJeLR lethal -2, FBA Mtb inh 0, PrP UTR inh -25, PrPC surface inh -7, GDH-TPI counter-1 4 and PfHsp40 yeast -2.
COCCCNC(=O)CCC(=O)Nc1ccc2nc(N3CCOCC3)cc(C)c2c1 was read as BJeLR lethal 5, FBA Mtb inh 88*, PrP UTR inh -61, PrPC surface inh -3, GDH-TPI counter-1 8, PfHsp40 yeast -1, Mtb FBA inh conf 3 and GDH-TPI counter-2 -1.
CCCc1nc(SCC(=O)Nc2nccs2)c2ccccc2n1 was read as BJeLR lethal -7, FBA Mtb inh 2, PrP UTR inh -5, PrPC surface inh 20, GDH-TPI counter-1 16 and PfHsp40 yeast 1.
For CC(=O)Nc1ccc(C23CC4CC(CC(C4)C2)C3)cc1 the results were BJeLR lethal 10, FBA Mtb inh -1, PrP UTR inh -45, PrPC surface inh -5, GDH-TPI counter-1 0 and PfHsp40 yeast 11.
Screening Cc1c[nH]c2cccc(-c3cccc4ccccc34)c12 returned PrPC surface inh -11.
`O=c1oc2ccc3ccccc3c2cc1-c1nc2ccccc2o1` gave BJeLR lethal 3, FBA Mtb inh 46*, PrP UTR inh -21, PrPC surface inh -2, GDH-TPI counter-1 8, PfHsp40 yeast 0, Mtb FBA inh conf 73* and GDH-TPI counter-2 67*.
Screening CN(C)C(=O)c1ccc(NC(=O)CN2C(=O)NC3(CCCc4ccccc43)C2=O)cc1 (stereo not given) returned BJeLR lethal 0, FBA Mtb inh 2, PrP UTR inh 7, PrPC surface inh 3, GDH-TPI counter-1 1 and PfHsp40 yeast 0.

Source: PubChem BioAssay (several laboratories)
